In PubChem BioAssay AID1700 (The Scripps Research Institute Molecular Screening Center, 2009):
Out of some 290,000 compounds screened, about 670 (0.23%) were called active. The sample holds actives, similar compounds and a random draw of the others, so the mix is not that of the screen. A number with no mark means an inactive call.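 How the source made its calls: active means inhibition above a per-plate limit of that plate's mean compound inhibition plus 3 SD (cut at about 60% in these data); inactive means the rest.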

experiment: suppression of KLF5 promoter-driven luciferase – DLD-1 cells, luminescence, primary screen (AID 1700); settings: DLD-1 KLF5 promoter-luciferase reporter, at 5 µM, active compounds read high;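 further: 0% = DMSO wells and 100% = LY294002 at 200 µM; higher means less KLF5 promoter-driven luciferase light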

| Structure (SMILES) | inhibition |
| --- | --- |
| Cc1cc(N)n2nc(-c3ccc(C(C)(C)C)cc3)cc2n1 | -77.7% |
| Cc1cccc(C)c1OCCN1CCOCC1 | -15.7% |
| COc1ccc(C(=O)Nc2ccc(NC(=O)C(C)C)nc2)cc1 | -35% |
| Cc1ccc(-c2cc(=O)c3ccc(F)cc3[nH]2)cc1 | 9.96% |
| C=CCc1ccccc1OCC(=O)N/N=C/c1ccccc1OCC | -10.7% |
| COc1ccc(C(C)NC(=S)NC2CCCCC2)cc1OC (configuration not stated) | -29.8% |
| CCOc1ccccc1CN1CCN(C2CCC2)CC1CCO (configuration not stated) | 12% |
| CCCOc1ccccc1C1CC(=O)Nc2cc3c(cc21)OCO3 (configuration not stated) | 46.2% |
| Cc1ccc(OCCCC(=O)Nc2ccc(S(=O)(=O)Nc3cc(C)nc(C)n3)cc2)cc1 | 0.85% |
| CC(C)CNS(=O)(=O)c1ccc(C(=O)Nc2ccc3c(c2)OCO3)cc1 | -18.9% |
| Cc1ccc(CNC(=O)CCNS(=O)(=O)c2ccc(Br)s2)cc1 | -6.34% |
| O=C(COc1ccc(Cl)cc1)NCCS(=O)(=O)N1CCN(c2ccc(F)cc2)CC1 | -3.45% |
| O=C(CSc1ccc(-c2ccccn2)nn1)Nc1ccccc1 | -2% |
| O=c1[nH]c(NCCO)nnc1Cc1ccc(Cl)cc1 | -8.33% |
| CCN1C(=NCCc2cccnc2)N[C@@H](c2ccccc2)C(C(=O)OC)=C1C | -22% |
| Cc1ccc(S(=O)(=O)N2CCN(C(=O)CSc3cc(C)ccc3C)CC2)c(C)c1 | -17.8% |
| COc1ccccc1C(=O)NC(=S)NC12CC3CC(CC(C3)C1)C2 | -5.49% |
| O=C(Nc1nonc1-c1ccc(Cl)cc1)c1ccco1 | -1.44% |
| CCOc1ccc(S(=O)(=O)Nc2ccc(OC)nc2)cc1 | -32.8% |
| CCN1C(=O)/C(=C2/Sc3ccc(OC)cc3N2C)SC1=Nc1ccc(C)cc1 | -15.8% |
| CCNC(=O)CCc1nc(-c2ccc(C(C)(C)C)cc2)no1 | 61.9% (active) |
| CC1CCC(NS(=O)(=O)c2ccc3c(c2)CC(=O)N3)CC1 (configuration not stated) | 10.7% |
| CC(C)C(C)NC(=O)COc1nc2ccccc2nc1N(C)C1CCCCC1 (configuration not stated) | -6.02% |
| Cc1ccc(C2CC(=O)NC(SCC(=O)OCc3ccccc3)=C2C#N)o1 (configuration not stated) | 6.45% |
| COc1ccc(Cc2nnc(N/N=C/c3ccccc3O)[nH]c2=O)cc1OC | 102% (active) |

| Structure (SMILES) | inhibition |
| --- | --- |
| CCCCNC(=O)c1cn(CC)c2cc(N3CCN(C(=O)c4ccco4)CC3)c(F)cc2c1=O | -2.76% |
| Cn1cc(C(=O)c2ccc(Cl)cc2Cl)cc1C(=O)NN | -35.5% |
| CCOc1ccccc1NC(=O)Cc1cccs1 | 4.44% |
| CS(=O)(=O)c1ccc2nnn(OCC(=O)Nc3cccc(C#N)c3)c2c1 | -3.59% |
| Cn1nccc1C(=O)NC1CCCc2c1cnn2-c1ccc(F)cc1F (configuration not stated) | 64.7% (active) |
| COc1ccc(C(C)NC(=O)C23CC4CC(CC(C4)C2)C3)cc1 (configuration not stated) | 13.8% |
| CCCCCCn1c(CN2CCCCC2)nc2c1c(=O)n(C)c(=O)n2C | 0.95% |
| CCN(CC)N=Nc1cccc(NC(C)=O)c1 | -51.2% |
| CC(=O)NCC(=O)NC1CCCc2c1cnn2-c1ccccc1F (configuration not stated) | -24.6% |
| CN(NC(=O)c1ccccc1)c1nc2ccccc2nc1C(F)(F)F | -18.5% |
| CCCC(C(=O)n1nc(C)cc1C)C(NS(=O)(=O)c1ccc(C)cc1)c1ccccc1 (configuration not stated) | -5.65% |
| CCCCC[C@H]1CN(C2CCCCC2)C(=O)[C@@H]1CC(=O)NCc1ccc(OC)cc1 | -12.3% |
| Cc1ccc(C(=O)NC23CC4CC(CC(C4)C2)C3)c(Cl)c1 | -45.4% |
| COc1ccc(NC(=O)CCNC(=O)Cn2cnc3sc4c(c3c2=O)CCCC4)cc1OC | -21.6% |
| Cc1ccc2nc(-c3ccc(Br)cc3)cn2c1 | 48.8% |
| CCOc1ccc(Cn2nnc(C(=O)NCc3ccccc3)c2N)cc1 | -14.8% |
| Cc1cccc(NC(=O)C2CCN(C(=O)NC3CCCCC3)CC2)c1 | -12.5% |
| CCC(=O)Nc1ccc2nn(-c3ccc(F)cc3)nc2c1 | -97% |
| COCC(=O)N=Nc1c(O)[nH]c2ccccc12 | 6.53% |
| CC1CCCN(CC(=O)Nc2cc(Cl)ccc2Oc2ccccc2)C1 (configuration not stated) | -4.36% |
| O=C(NC(Nc1nc2ccc([N+](=O)[O-])cc2s1)(C(F)(F)F)C(F)(F)F)c1ccccc1 | 67.7% (active) |
| COc1ccccc1N1CCN(C(=O)c2cc(=O)c3cc(C)cc(C)c3o2)CC1 | 88.2% (active) |
| COc1ccccc1N1CCC(N2CCN(CC(C)(C)C)C(CCO)C2)CC1 (configuration not stated) | -23.1% |
| COc1cc(/C=C(\C#N)c2nc3ccccc3[nH]2)ccc1O | -74.6% |
| CC/C(=N\NC(=O)c1c(C)nc2ccccn12)c1ccc(Cl)cc1 | -19.6% |

| Structure (SMILES) | inhibition |
| --- | --- |
| Cc1ccc(NC(=S)Nc2ncccc2C)c(C)c1 | 79.6% (active) |
| COc1ccc(NC(=O)/C(Cl)=C(/Cl)S(=O)Cc2ccc(C)cc2)cn1 (configuration not stated) | 89% (active) |
| COc1ccc(-c2cc(=O)oc3cc(OCC(=O)N(C)C4CCS(=O)(=O)C4)ccc23)cc1 (configuration not stated) | -4.99% |
| COc1cc2c(cc1O)[C@H](Cc1ccc(Oc3cc(C[C@@H]4NCCc5cc(OC)c(O)cc54)ccc3O)cc1)NCC2 | -7.79% |
| COc1cc(C(=O)NC2CCN(Cc3ccccc3)CC2)cc(Cl)c1OC(C)C | 0.72% |
| CCOC(=O)c1ccc(NC(=O)Cc2cccs2)cc1 | -60.6% |
| Cc1ccc2[nH]c(=O)c(CN(CC3COCCO3)C(=O)Nc3ccccc3C)cc2c1 (configuration not stated) | 18.1% |
| COc1ccc(NC(=O)CCCN2C(=O)C(c3ccccc3)Oc3cccnc32)cc1 (configuration not stated) | -1.26% |
| Cc1ccc(S(=O)(=O)N(Cc2ccccc2)c2ccccn2)cc1[N+](=O)[O-] | -20.6% |
| COc1cc2c(cc1OC)CN(C(=O)c1ccc(S(=O)(=O)N3CCCCCC3)cc1)CC2 | -28.3% |
| NC(=O)CN1CCCC1c1ccc2c(c1)OCCO2 (configuration not stated) | -21.8% |
| COc1ccccc1/C=N/N1CCN(Cc2ccccc2Cl)CC1 | -27% |
| O=C(NCCc1ccc(Cl)cc1)C1CCCN1C(=O)NCc1ccccc1 (configuration not stated) | -14.2% |
| Cc1c(NC(=O)CSCc2ccccc2)cccc1C(=O)O | -44.3% |
| Cc1ccc(-c2cn3cc(C)ccc3n2)cc1 | 81% (active) |
| O=C(NCCc1ccccc1)C(=O)NCC1OCCN1S(=O)(=O)c1cccs1 (configuration not stated) | -36.9% |
| C=CCn1c(SCc2ccc(C(=O)NCCO)cc2)nc2ccccc2c1=O | -13.8% |
| CCOc1cc(-c2conc2N)cc(OCC)c1OCC | 5.84% |
| Cc1ccc(CNC(=O)C2CCN(S(=O)(=O)c3ccc4nc5c(c(C(=O)O)c4c3)CC(C)CC5)CC2)cc1 (configuration not stated) | -5.44% |
| COc1ccc(Cc2nnc(SCC(=O)Nc3ccc(C)c(C)c3)o2)cc1OC | -24.5% |
| Cc1ccc(NC(=S)NCCc2ccc(Cl)cc2)c(C)c1 | -19% |
| CN(c1ccc2nc3ccccc3c(=O)n2n1)C1CCCCC1 | 90.6% (active) |
| CCCc1ccc(OCC(O)CN2CCN(CCO)CC2)cc1 (configuration not stated) | 7.32% |
| COc1ccc(N=Cc2c(O)[nH]c3ccccc23)cc1OC | -9.79% |
| Cc1nn(C(C)C(=O)N2CCOCC2)c(=O)c2nn(-c3ccccc3)c(C)c12 (configuration not stated) | -19% |

| Structure (SMILES) | inhibition |
| --- | --- |
| CCC(=O)N(CCc1ccccc1)Cc1cc2cc(C)ccc2[nH]c1=O | -35.9% |
| c1ccc(-n2nc3ccccc3n2)cc1 | -2.18% |
| Nc1ccc2nn(-c3ccc(Cl)cc3)nc2c1 | 97.7% (active) |
| CCOC(=O)c1cnc(-n2nc(C)cc2C)nc1Nc1cccc(C(C)=O)c1 | -11.5% |
| CCn1c(SCC(=O)Nc2nccs2)nnc1-c1ccco1 | -15.7% |
| Cc1ccn2c(=O)c(C(=O)NCCC3=CCCCC3)c(O)nc2c1 | 2.41% |
| N#CCSc1nc(-c2ccccc2)nc2ccc(F)cc12 | -32.8% |
| COc1cc(NC(=O)C2=C(C)OCCS2)c(Cl)cc1C(=O)NCCN1CCN(C)CC1 | -25.5% |
| COc1ccc(NC(=O)c2cc(-c3ccc(C)cc3)on2)cc1 | -28.2% |
| COc1ccc(/C=C(\C#N)c2c[nH]c3ccccc23)cc1 | 62.4% (active) |
| CCOc1cc(/C=C2\C(=N)N3N=C(C)SC3=NC2=O)ccc1OCCOc1ccccc1 | -24.1% |
| CC[C@H]1CN2CCc3cc(OC)c(OC)cc3[C@@H]2C[C@@H]1C[C@H]1NCCc2cc(OC)c(OC)cc21 | 106% (active) |
| CCOC(=O)CSC1=C(C#N)C(c2ccco2)C(C(=O)OCc2ccccc2)=C(C)N1 (configuration not stated) | -11.8% |
| COc1ccc(C(=O)Nc2ccccc2C(=O)N/N=C/c2ccc(O)c(OC)c2)cc1 | 99.4% (active) |
| CCN(CC)S(=O)(=O)c1ccc(N2CC(C(=O)NCc3cccnc3)CC2=O)cc1 (configuration not stated) | -14.9% |
| O=C(Nc1nc2ccc([N+](=O)[O-])cc2s1)c1ccc(S(=O)(=O)N2CCCc3ccccc32)cc1 | -18.3% |
| CC1CCN(C(=O)Cn2nnnc2CN2CCOCC2)CC1 | -8.54% |
| CN(CCO)c1ccc(/C=N/Nc2nncc3ccccc23)cc1 | 68.3% (active) |
| COc1ccccc1CNS(=O)(=O)c1ccc2c(c1)NC(=O)CS2 | -51% |
| N#CCC(=O)NC1CCC(CC2CCC(NC(=O)CC#N)CC2)CC1 (configuration not stated) | -13.8% |
| Oc1c(Cl)cc(Cl)c(Cl)c1Cc1c(O)c(Cl)cc(Cl)c1Cl | 81% (active) |
| Cc1ccc(CN(CC(=O)NCC2CCCO2)S(=O)(=O)c2ccc(C)cc2)cc1 (configuration not stated) | -11% |
